According to PubChem BioAssay AID709 (SRMLSC, 2007):
The campaign covered roughly 65,000 compounds. About 3,600 (5.5%) were called active. For the sample, actives were picked, then their nearest neighbours and some compounds at random. Unmarked numbers belong to inactive results.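 How the source made its calls: active means at 10 µM, mean starting fluorescence two-fold or more over control wells; inactive means the rest.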

experiment: intrinsic fluorescence of library compounds, ex339/em460 – biochemical, MLSMR library, data from DPM-DC assay, artefact control, profiling panel (AID 709); settings: compound autofluorescence, ex339/em460 nm, NADH buffer; at 10 µM; stronger effect = higher value; 1 = no-compound wells, NADH background;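 further: signal is the first read of a kinetic run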

Compound	fluorescence fold increase
Cc1c(C)c2cc3c4c(oc3c(C)c2oc1=O)CCCC4	1.64
CCOC(=O)c1ccc(CS(=O)c2ccc(Cl)cc2)o1 (configuration not stated)	1.02
Cc1cccc(N)c1SC1CCCCC1O (configuration not stated)	1.03
CC1CCN(c2oc(-c3ccccc3F)nc2C#N)CC1	2.45 (active)
O=C(NCc1cccs1)c1ccc2c(c1)ncn2C1CCCC1	1.03
COC(=O)c1sc(NC(=O)c2csc3c2CCCC3)nc1C	1.25
COc1ccc(OCc2ccc(-c3nc4ccccc4c(=O)n3N)o2)cc1	1.1
O=C(O)CCC(=O)N(Cc1cccs1)Cc1cccs1	1.09
CN(c1ccc(C(=O)N2CCc3ccccc3C2)cc1)S(C)(=O)=O	1.11
CN(CCc1ccccn1)S(=O)(=O)c1ccc2c3c(cccc13)C(=O)N2	3.89 (active)
O=C(N1CCOCC1)N(Cc1ccccc1)c1ccccn1	1.08
c1ccc(COc2nsnc2N2CCOCC2)cc1	1.12
C1=C(CCNc2ncnc3c2cnn3-c2ccccc2)CCCC1	1.05
CCC(C)(NC(=O)c1ccccn1)C(=O)NC1CCCCC1 (configuration not stated)	1.14
CCC(c1nnnn1Cc1ccccc1)N(Cc1cc2cc(OC)ccc2[nH]c1=O)CC1CCCO1 (configuration not stated)	1.46
Cc1cc(C)c2c(n1)nn1c(-n3ccnc3)cc(C)nc21	3.27 (active)
Cc1nc2cc(-c3ccc(F)cc3)nn2c(N2CCOCC2)c1C	1.16
CCOC(=O)c1cc2cc(C)ccc2[nH]1	1.67
Cc1ccc(S(=O)(=O)c2nc(NCCCn3ccnc3)sc2Cl)cc1	1.12
C/C(O)=C\c1nc(=O)c2c(C)cc(C)nc2n1-c1ccccc1	1.08
Cc1ccc(OCC(=O)Nc2ccc(-c3nnc(-c4ccco4)o3)cc2)cc1	1.37
COc1ccc(C(=O)Nc2nncs2)c(OC)c1	1.05
COc1ccc2c(c1)CCc1c(C(=O)N3CCCC3)noc1-2	1.1
CN(C(=O)C1CCOC1)c1nnc(-c2cccnc2)s1 (configuration not stated)	1.03
Cc1cc(NC(=O)c2cnn3cccnc23)n(-c2ccccc2)n1	1.13
Cc1c(C(=O)OCc2cc(=O)n3cc(Br)ccc3n2)oc2ccccc12	1.07

Compound	fluorescence fold increase
Cc1ccc(Cn2ccc(NC(=O)c3cc(C(C)C)on3)n2)cc1	1.08
N#Cc1nc(COc2ccc(-c3ccccc3)cc2)oc1NCc1cccnc1	1.07
O=C(OC1CCOC1=O)c1ccc(-c2nc3ccccc3s2)s1 (configuration not stated)	5 (active)
Cc1cc(NC(=O)CSCc2nc(-c3cccc(Cl)c3)oc2C)no1	1.06
CCOC(=O)c1ccc(COC(=O)c2cc(=O)[nH]c3ccccc23)o1	2.1 (active)
CCCCNC(=O)c1c[nH]c2ccc(S(=O)(=O)Nc3ccc(OCC)cc3)cc2c1=O	1.15
CCOc1cccc(=O)c2c(C)n(CC3CCCO3)c(C)c12 (configuration not stated)	1.05
NC(=NC(=O)c1ccccc1)C1=C(O)CCC1=O	1.14
c1ccc2cc3[nH]c(CN4CCCCC4)nc3cc2c1	1.35
O=C(Nc1ccc(-c2nnc(-c3ccccc3)o2)cc1)c1ccc(Br)o1	1.45
COc1cc2cc(CN(CCN3CCCC3)C(=O)Nc3ccccc3Cl)c(=O)[nH]c2cc1OC	2.13 (active)
O=C(c1c(Cl)nc2sccn12)N1CCCc2ccccc21	1
N#Cc1c(N)sc2c1CCN(C(=O)OCc1ccccc1)C2	1.12
COc1ccc(C(=O)NCCc2ccc(S(N)(=O)=O)cc2)cc1OC	1.15
COc1ccc(OC)c(CN2C(=O)CCC2(C)C(=O)NC2CCCCCC2)c1 (configuration not stated)	1.09
CCOC(=O)c1[nH]c2ccc(OC)cc2c1NC(=O)N1CCOCC1	3.83 (active)
COc1ccc(C2CC(c3ccc(C)cc3)Nc3ncnn32)cc1 (configuration not stated)	1.03
CCn1c(SCC(=O)NCc2ccco2)nnc1-c1ccc(N)cc1	1.1
CC(=O)Cc1nsc(NC(=O)c2ccc(COc3ccc(C)cc3)o2)n1	1.06
Cc1nc2ccccc2c(=O)n1CCCn1ccnc1	1.18
CCCCOc1ccc(Cl)cc1CSc1nncn1N	1.07
CC(C)OC(=O)C(C#N)c1nc2ccccc2nc1N1CCN(Cc2ccccc2)CC1 (configuration not stated)	1.82
COc1ccc(CCNC(=O)CSc2nnc(-c3cccc(F)c3)o2)cc1OC	1.07
CCCOc1ccc2c3c(c(=O)oc2c1OCCC)CCC3	2.13 (active)
COc1cccc(-n2cc(C(=O)O)c3ccccc3c2=O)c1	1.36
COC(=O)Cc1c(C)c2ccc(OCC(=O)NCc3ccc4c(c3)OCO4)cc2oc1=O	2.07 (active)

Compound	fluorescence fold increase
CC1CCc2c(sc(NC(=O)c3ccc(Cn4cc(Br)cn4)o3)c2C(N)=O)C1 (configuration not stated)	3.78 (active)
CC(=O)c1sc2nc(SCC(=O)N3CCCCC3)[nH]c(=O)c2c1C	2.68 (active)
COc1ccc(S(=O)(=O)N(CCCN2CCCC2=O)Cc2cc3c(C)ccc(C)c3[nH]c2=O)cc1	1.97
Cc1ccccc1NC(=O)NCc1ccco1	1.12
CCCCc1cc(=O)oc2cc(C)cc(OCc3nn[nH]n3)c12	3.84 (active)
Cn1c(CNc2nc(-c3ccccc3)cs2)nnc1SCC(=O)c1ccccc1	1.05
CCc1ccc2oc(=O)cc(CN3CCCCC3C)c2c1 (configuration not stated)	1.11
O=C(C1CCN(S(=O)(=O)Cc2ccccc2)CC1)N1CCCc2ccccc21	1.08
CCOC(=O)c1[nH]cnc1C(=O)NC1CCCCC1	1.07
O=C(Cn1nnc2ccccc2c1=O)Nc1cc(C(F)(F)F)ccc1N1CCOCC1	1.02
CC(C)C(NC(=O)c1cccc(S(=O)(=O)N2CCOCC2)c1)C(=O)NCCc1ccccn1 (configuration not stated)	1.06
CCOc1ccc(OCC)c(NC(=O)CSc2nnc(Cn3cnc4ccccc43)n2C)c1	1.12
CSc1ccc(-c2c(C#N)c(N)nc3c2c(C)nn3-c2ccccc2)cc1	3.9 (active)
CCOc1ccc2cc(C#N)c(SCC(=O)OC)nc2c1	1.95
Cc1ccc(C(=O)NCC2CCCO2)o1 (configuration not stated)	1.14
C=CCc1cccc2cc(C(=O)OCC)c(=O)oc12	1.21
Cc1cc2cc(CN(Cc3cccs3)Cc3nnnn3CC3CCCO3)c(=O)[nH]c2cc1C (configuration not stated)	1.42
CCOC(=O)c1cnc(-n2nc(C)cc2C)nc1-n1nc(C)cc1C	1.13
CC(C)c1nc(N2CCOCC2)c(C#N)c2c1COC(C)(C)C2	2.28 (active)
CCC(=O)Nc1nc(OC)cc(OC)n1	1.16
CC(NCCO)C(=O)C12CC3CC(CC(C3)C1)C2 (configuration not stated)	1.13
O=S(=O)(NCc1ccc2c(c1)OCO2)c1cccc2nsnc12	1.04
Cc1ccc2oc(=O)c3cnn(CC(=O)N4CCCCCC4)c3c2c1	1.04
CCOc1ccc(-n2c(SC(C)C(=O)OC)nc3c(c2=O)SCC3)cc1 (configuration not stated)	1.06
Cc1cc(NC(=O)c2cccc(N3C(=O)CCC3=O)c2)no1	1.09
CCc1nnc(NC(=O)c2c(O)c3c([nH]c2=O)CCCC3)s1	1.12

Compound	fluorescence fold increase
C[N+](C)(C)CCNC(=O)c1c(O)c2c([nH]c1=O)CCCC2	1.18
Cc1cccn2c(=O)c3cc(C#N)c(=NC(=O)c4cccnc4)n(CC4CCCO4)c3nc12 (configuration not stated)	2.38 (active)
Cc1cccn2c(=O)c3cc(C(=O)NCc4ccccn4)n(C)c3nc12	5.03 (active)
COc1ccc(C2C(C(=O)N3CCN(c4ccc(OC)cc4)CC3)c3ccccc3C(=O)N2C)cc1 (configuration not stated)	1.12
CCN(CC(=O)NCc1cccs1)c1nnnn1-c1ccccc1	1.04
Cc1cc(=O)oc(C)c1C(=O)Nc1cnc2ccccc2c1	1.27
Cc1cccc(OCc2nnc(SCC(=O)N3CCN(C(=O)c4ccco4)CC3)n2C)c1C	1.11
O=C(c1ccccc1-c1ccccc1)N1CCOCC1	0.82
CCCCn1c(SCC(=O)NCC2CCCO2)nc2ccc(N3CCOCC3)cc2c1=O (configuration not stated)	4.22 (active)
O=C(NCc1ccco1)c1cc(-c2cccnc2)nc2ccc(Cl)cc12	1.17
O=C(CC1N=C2c3ccccc3N=C(SCc3ccccc3Cl)N2C1=O)NCc1ccco1 (configuration not stated)	1.58
c1ccc(-c2[nH]ncc2-c2nc3ccccc3[nH]2)cc1	1.2
Cc1ccc(-c2c3c(=O)n(C)c(=O)n(C)c3cn2-n2cnnc2)cc1	1.07
CN1CCN(Cc2c(O)ccc3c2oc(=O)c2ccccc23)CC1	1.15
CN1CCCc2cc(C#N)c(=O)[nH]c21	2.4 (active)
COc1ccc(-n2c(SC)nc(O)cc2=O)cc1	1.1
CCOc1ccc2nc(N3CCCN(C(=O)Nc4ccccc4C)CC3)c(C#N)cc2c1	1.7
Cc1occc1C(=O)Nc1nnc(C2CCCCC2)s1	1.04
O=C(O)Cc1ccc(NC(=O)C2CCCCC2C(=O)O)cc1 (configuration not stated)	1.09
CC1(C)Oc2ccc3ccc(=O)oc3c2/C(=C/NCCO)C1=O	1.05
CCOc1cccc(NC(=O)C2CCCN(S(=O)(=O)c3ccc(OC)cc3)C2)c1 (configuration not stated)	1.02
CCOc1c(OC)cc(C2C(C#N)=C(N)Oc3n[nH]c(-c4ccncc4)c32)cc1OC (configuration not stated)	1.13
CCOC(=O)c1sc(NC(=O)C(CC)Sc2nccn2C)nc1C (configuration not stated)	1.08
Cn1nc(-c2ccc(Cl)cc2)c2cc(C(=O)NCc3ccco3)sc21	2.11 (active)
